# In the library only some 9% were active in any assay of this set; here they are far more common.
# HPGD inh: HPGD (human) dehydrogenase inhibition; P15428; purified HPGD, NADH fluorescence kinetic, PGE2 substrate; Potency, µM, without a hit: top-dose activity change, negative = inhibition, actives largely listed as inhibitors; 150,000 compounds, 4.3% hits; active = well fitted inhibition curve with a large enough effect, not every such curve was filed as active; inconclusive = small, poorly fitted or top-dose-only effect, or another doubt; inactive = no such curve, though single readings can be large or run the other way; note: % is set by controls: 0 for no effect and ±100 for the full control effect
# Target sequence (P15428 whole entry, looked up): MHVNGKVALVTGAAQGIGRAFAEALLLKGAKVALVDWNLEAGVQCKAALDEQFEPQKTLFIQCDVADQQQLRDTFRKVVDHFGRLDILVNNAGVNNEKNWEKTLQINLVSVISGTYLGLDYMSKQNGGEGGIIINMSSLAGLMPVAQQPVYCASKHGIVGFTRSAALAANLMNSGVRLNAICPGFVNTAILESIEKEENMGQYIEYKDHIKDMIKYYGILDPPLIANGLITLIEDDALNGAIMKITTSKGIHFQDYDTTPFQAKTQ
#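 NADH formation kinetics: reaction with 30 uM PGE2 and 1 mM NAD+ (final), 20 nM enzyme, Tris-HCl pH 8 with Tween 20, after 15 min compound preincubation at room temperature. Fluorescence change, last versus first of five reads.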
# HTT cytoprotect: protects HTT-Q103 PC12 cells, measured by ATP; PC12 HTT-Q103 induced, cytoprotection, ATP luminescence, 40 h; Potency, µM (doses to about 56.4 µM), inactives show cytoprotection (ATP increase), usual class: activators; 230,000 compounds, 0.14% hits; AID 1471; note: % of control where 0% means no effect; nearly all actives have a fitted effect of over 45% in size
#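 ATP quantification (ATPlite) reports survival of PC12 cells in which tebufenozide, 100 nM final, switches on Htt exon 1 with 103 glutamines linked to GFP; compounds are titrated.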
# Lamin A splicing: modulators of lamin A splicing | Potency, µM (series often up to 46.1 µM), for the others: at the highest dose ratio change, negative = inhibition, usual class: inhibitors | 200,000 compounds, 0.01% hits | HeLa LMNA splicing GFP/RFP minigene ratio, 48 h | AID 1487; active = well fitted inhibition curve with a large enough effect in the signal ratio, with a control signal flat, not every such curve was filed as active; inconclusive = small, poorly fitted or top-dose-only effect, or effect the other way, or a change in a side signal; the % refers to the signal ratio; note: % is set by controls: 0 for no effect and ±100 for the full control effect
#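 Read-out is the ratio of GFP to DsRed2 object intensity, acquired by 488 nm laser-scanning cytometry on HeLa lamin A-EGFP minigene reporter cells. Compound incubation 48 hrs at 37 °C in Opti-MEM with 2% FBS; DMSO 0.5% final.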
# ALDH1A1 block: ALDH1A1 (human) enzyme inhibition; P00352; Purified ALDH1A1, NADH fluorescence, propionaldehyde substrate; Potency, µM (top dose mostly 75.3 µM), for the others: at the top dose activity, negative = inhibition, most hits filed as inhibitors; 220,000 compounds, 7.3% hits; active = well fitted inhibition curve with a large enough effect, not every such curve was filed as active; inconclusive = small, poorly fitted or top-dose-only effect, or another doubt; inactive = no such curve, though single readings can be large or run the other way;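 note: plate controls were no enzyme wells and a reference inhibitor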
# Luc counter: counter-screen: inhibitors of Kinase-Glo firefly luciferase; Q27757; Kinase-Glo luciferase, ATP luminescence, 8 min; Potency, µM (titrated, usually from 38.3 µM), inactives show at the top dose activity change, negative = inhibition, hits mostly inhibitors; 200,000 compounds, 0.28% hits; AID 1379; note: % is set by controls: 0 for no effect and ±100 for the full control effect; nearly all actives have a fitted effect of over 60% in size
#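 Recombinant Kinase-Glo luciferase, 10 uM ATP (linear range), luciferin; imidazole pH 7.2 / KCl / MgCl2 / Tween / BSA buffer; 8 min RT; luminescence.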
# HttQ103 aggreg: inhibitors of mutant huntingtin aggregate formation in PC12 cells; Potency, µM (series often up to 46.1 µM), without a hit: at the top dose activity change, negative = inhibition, usual class: inhibitors; PC12 HttQ103-GFP aggregates, Acumen cytometry, 40 h; 220,000 compounds, 1.1% hits; note: % is set by controls: 0 for no effect and ±100 for the full control effect; nearly all actives have a fitted effect of over 60% in size
#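 Compounds (qHTS titration) were added to PC12 cells expressing an ecdysone-driven HTT exon 1 Q103–GFP fusion after induction with 100 nM tebufenozide. Aggregate formation was measured as GFP objects in cell lysates.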
# Active calls of the source: *; ? = inconclusive; nt = no result given; [ ] = another dose, or the depositor's remark. Unless noted, calls come from the whole dose curve; as a rule, active = well fitted curve in the direction sought with a large enough effect; inconclusive = small, poorly fitted or top-dose-only effect, or another doubt; inactive = no such curve, though single readings can be large; an effect the other way counts as inactive or inconclusive. Potency is the fitted concentration of half-maximal effect.
SMILES,HPGD inh,HTT cytoprotect,Lamin A splicing,ALDH1A1 block,Luc counter,HttQ103 aggreg
CS(=O)(=O)c1nc(-c2ccccc2)cc(C(F)(F)F)n1,?,?,?,8.8%,0.1%,4.47µM*
Cc1ncc([N+](=O)[O-])n1CC(=O)NC1CCCC1,-9.1%,13.0%[10 µM],0.4%,7.0%,1.8%,-3.3%
Cn1cccc1/C=N/n1c(-c2ccc(C(C)(C)C)cc2)n[nH]c1=S,11.2µM*,-16.3%,-5.1%,?,-0.5%,-1.7%
CC1CCN(S(=O)(=O)c2cccc(C(=O)Nc3ccccn3)c2)CC1,-4.3%,4.7%[1.9 µM],?,-0.6%,2.7%,-9.0%
C(#Cc1ccccc1)C[N+]1(CC#Cc2ccccc2)CCCC1,-3.6%,5.2%[10 µM],?,7.4%,-2.0%,?
CC(OC(=O)c1nsc(Cl)c1Cl)C(=O)NCc1cccs1 (configuration not stated),?,3.0%,1.9%,1.9%,-0.6%,-8.2%
Cc1nnc2c(NC3CCCC3)nc3ccccc3n12,nt,-28.1%,nt,?,0.4%,2.4%
CCC(=O)NC(c1ccc(OC)cc1)c1cc(Cl)c2cccnc2c1O (configuration not stated),nt,-7.9%[10 µM],nt,3.8%,-1.9%,-3.4%[9.22 µM]
Cc1cc2cc(CCNC(=O)c3ccc(Br)o3)c(=O)[nH]c2cc1C,?,-23.9%,-13.8%,?,1.4%,3.4%
CCOC(=O)c1sc(N2N=C(C)C(N=Nc3cccc(C)c3)C2=O)nc1C (configuration not stated),nt,-12.1%[10 µM],nt,nt,nt,1.3%[9.22 µM]
Cc1cc(NC(=O)CSc2nnnn2C2CCCC2)no1,-4.9%,1.5%,-4.5%,?,-1.6%,-9.1%
CCOC(=O)Cc1csc(NC(=O)NC2(C(F)(F)F)Oc3ccccc3O2)n1,35.5µM*,-21.4%,-4.7%,-15.8%,0.8%,-2.4%[9.22 µM]
CCc1nc(N2CCCCC2)c2oc3ccccc3c2n1,-11.9%,-35.8%,?,12.6µM*,-0.5%,-19.2%
O=C(NCc1ccccc1)c1ccc(CS(=O)(=O)Cc2ccccc2F)o1,nt,-12.7%,nt,12.6µM*,-1.8%,7.2%
Cc1noc(C)c1CSc1nc2ccccc2n1CCc1ccccc1,-27.7%,-20.0%[0.074 µM],-6.9%,28.2µM*,-2.3%,14.4%
CCOCCCNC(=O)c1ccc2c(c1)OCO2,14.1µM*,-1.9%,-2.8%,14.2%,0.1%,?
COc1ccc(Oc2ncc3ncc(=O)n(C[C@H]4CCCO4)c3n2)cc1,-16.3%,10.8%,nt,14.1µM*,-2.7%,nt
CCCc1cc(-c2nc(N)ncc2-c2csc(C)n2)c(O)cc1OC,nt,17.2%[10 µM],-9.4%[46 µM],-0.1%,-0.1%,19.8%
O=C(Nc1c(C(=O)O)oc2ccc(Br)cc12)c1ccccc1,?,1.7%,9.2%,28.2µM*,-3.8%,-12.8%
O=C(Nc1ccc(Nc2ccccc2)cc1)C(Cl)Cl,22.4µM*,28.1%[10 µM],-23.9%,12.6µM*,-4.9%,?
O=C1CC(N2CCN(c3ccccn3)CC2)C(=O)N1CC(c1ccccc1)c1ccccc1 (configuration not stated),-27.3%,-39.3%[10 µM],?,3.16µM*,-0.6%,2.3%
CCCC(C)C(=O)Nc1nc(C)c(-c2csc(Nc3ccccc3OC)n2)s1 (configuration not stated),?,-52.6%[10 µM],?,?,-1.8%,?
O=C(CN1CCN(c2ccccn2)CC1)Nc1ccccc1,-20.2%,8.1%,11.4%,-5.3%,-5.5%,4.0%
Cc1cc(C(=O)CCl)c(C)n1-c1ccon1,nt,-7.6%,nt,0.631µM*,-2.2%,-27.2%
COc1ccc(NC(=S)NNc2ccc([N+](=O)[O-])cc2S(=O)(=O)Nc2ccc(C)cc2C)cc1,14.1µM*,-26.2%[10 µM],?,3.98µM*,-13.6%,?
O=C(O)c1ccccc1C(=O)NNc1ccc(F)cc1F,nt,-26.3%,8.3%[46 µM],?,-6.9%,-6.1%
COc1ccc(NC(=O)c2[nH]ncc2[N+](=O)[O-])cc1,nt,-30.9%,-18.7%[46 µM],15µM*,-12.2%,-1.4%
COc1cc(NC(=O)c2ccccc2F)c(OC)cc1NC(=O)CN1CCOCC1,nt,-2.6%[10 µM],-21.7%[46 µM],25.1µM*,1.5%,-7.5%[9.22 µM]
CCC(C)NC(=O)c1cccc(C)c1 (configuration not stated),nt,37.3%[10 µM],nt,nt,nt,18.6%[9.22 µM]
